The record followed here is PubChem BioAssay (Tox21).

Each structure is given as a SMILES string. Where “and” joins values, the source holds several entries; their conditions need not be identical. Equal values may be shown once. Inconclusive results are not listed. Where a call stands in place of a potency, no number is given. Calls of active or inactive are those of the source. Calls follow the shape of the dose curve; as a rule, active = well fitted curve in the direction sought with a large enough effect in the repeat runs; inconclusive = weak or mixed curves; inactive = no such curve, though single readings can be large; an effect the other way counts as inactive or inconclusive.
Potency is read from the fitted curve at half-maximal effect.

The first experiment in a line: qHTS assay to identify small molecule agonists of the RXR signaling pathway - cell viability counter screen (AID 1159529). Also: nearly all actives have a fitted effect of over 50% in size. The conditions noted are these: RXR-alpha-bla HEK293T viability, CellTiter-Glo, 16 h; series mostly up to 76.8 µM. The method, boiled down: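 Compounds dissolved in DMSO were pinned onto HEK 293T cells carrying a beta-lactamase reporter under RXR-alpha control and incubated 16 hr. Cytotoxicity was then quantified by CellTiter-Glo luminescence.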
In general terms: qHTS replaces the single test concentration by a dilution series.
For `O=C(O)C(O)C(O)C(=O)O` (stereo not given), the Potency entry is “inactive”.

As to `CC(Cc1ccccc1)NCc1ccccc1Cl` (stereo not given), the Potency entry is “inactive”.

In the case of `O=[N+]([O-])c1cc(Cl)c(Cl)cc1Cl`, the Potency entry was “inactive”.

As for `CCCCCCCCCCCC[N+](C)(C)CCOc1ccccc1`, the Potency was 8.71 µM (active) and 12 µM (active).

In the case of `CCCC1CCCCN1` (stereo not given), the Potency result is “inactive”.

`CC(C)CCCCCCCOC(=O)c1ccccc1C(=O)OCCCCCCCC(C)C`: the Potency result was “inactive”.

As to `CC1(C)[C@H](C(=O)O[C@H](C#N)c2cccc(Oc3ccccc3)c2)[C@@H]1C=C(Br)Br`, the Potency entry was “inactive”.

On to `CCc1ccccc1N`, for which the Potency entry is “inactive”.

On to `C=CCOCC1CO1` (stereo not given), for which the Potency entry was “inactive”.

Turning to `COP(=O)(OC)OC(Br)C(Cl)(Cl)Br` (stereo not given), the Potency entry is “inactive”.

Turning to `CC(O)CN1CCN(CC(=O)[O-])CCN(CC(=O)[O-])CCN(CC(=O)[O-])CC1.[Gd+3]` (stereo not given), the Potency result was “inactive”.

Turning to `Cc1ccc(N)c(C)c1`, the Potency result is “inactive”.

As for `CCOP(=S)(S)OCC`, the Potency entry was “inactive”.

In the case of `CCCC(C)(COC(N)=O)COC(=O)NC(C)C` (stereo not given), the Potency result was “inactive”.

Regarding `O=C(O)c1ccc(=O)[nH]c1`, the Potency entry is “inactive”.

As to `COc1cc(CC(C)N)c(OC)cc1Br` (stereo not given), the Potency result was “inactive”.

Turning to `[Cl-].[Cl-].[Hg+2]`, the Potency was 3.08 µM (active) and 3.09 µM (active).

As to `SCc1ccccc1`, the Potency entry is “inactive”.

Take `CC(C)OC(=O)Cc1ccccc1`: the Potency result is “inactive”.

For `C[Si](Cn1cncn1)(c1ccc(F)cc1)c1ccc(F)cc1`, the Potency result is “inactive”.

As for `CN1C[C@H](C(=O)N[C@]2(C)O[C@@]3(O)[C@@H]4CCCN4C(=O)[C@H](Cc4ccccc4)N3C2=O)C=C2c3cccc4[nH]cc(c34)C[C@H]21`, the Potency was 22 µM (active).

Consider `CC(=O)OC(c1ccccc1)C(Cl)(Cl)Cl` (stereo not given), for which the Potency entry is “inactive”.

For the compound `CC(C)[C@@H](C(=O)O[C@@H](C#N)c1cccc(Oc2ccccc2)c1)c1ccc(Cl)cc1`, the Potency result was “inactive”.

With `CCCC[N+]1(C)[C@@H]2CC(OC(=O)[C@H](CO)c3ccccc3)C[C@H]1[C@@H]1O[C@@H]12` (stereo not given in full), the Potency entry was “inactive”.

Take `CC(C)(C#N)C(C)(C)C#N`: the Potency entry was “inactive”.

`C[N+]1(CCF)[C@@H]2CC[C@H]1CC(OC(=O)C(O)(c1ccccc1)c1ccccc1)C2` (stereo not given in full): the Potency result was “inactive”.

On to `CC(C)C1(C)N=C(c2ncccc2C(=O)O)NC1=O` (stereo not given), for which the Potency entry is “inactive”.

Turning to `C[C@]12C=CC3=C4CCC(=O)C=C4CC[C@H]3[C@@H]1CC[C@@H]2O`, the Potency result is “inactive”.

For the compound `CCCSP(=S)(OCC)Oc1ccc(SC)cc1` (stereo not given), the Potency result was “inactive”.

For `CCCC[P+](CC)(CCCC)CCCC` (tested in a mixture with another compound), the Potency result is “inactive”.

Regarding `O=C([O-])c1ccccn1.O=C([O-])c1ccccn1.O=C([O-])c1ccccn1.[Cr+3]`, the Potency result was “inactive”.

With `NCCc1cc(O)c(O)cc1O`, the Potency entry was “inactive”.

With `CCCCCCCCn1sccc1=O`, the Potency was 1.95 µM (active) and 2.04 µM (active).

With `OCCSSCCO`, the Potency entry is “inactive”.

As for `O=[N+]([O-])O[C@H]1CO[C@H]2[C@@H]1OC[C@H]2O[N+](=O)[O-]`, the Potency result is “inactive”.

As for `OCC1CO1` (stereo not given), the Potency entry is “inactive”.

In the case of `O=C(CCl)CCl`, the Potency entry was “inactive”.

Take `C[C@@H]1C[C@@H]([C@H](O)CC2CC(=O)NC(=O)C2)C(=O)[C@@H](C)C1`: the Potency entry was “inactive”.

Another experiment is described as follows: qHTS assay to identify small molecule antagonists of the retinoid acid receptor (RAR) signaling pathway - cell viability counter screen (AID 1159551). Also: nearly all actives have a fitted effect of over 35% in size. The conditions noted are these: C3RL4 cells viability, ATP luminescence (CellTiter-Glo), 6 h; series mostly up to 92.4 µM. Put shortly: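 Viability of C3RL4 cells is quantified from ATP by luminescence after 6 h treatment at 37 C with compounds and 1 uM retinol.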
In the case of `O=C(O)C(O)C(O)C(=O)O` (stereo not given), the Potency entry is “inactive”.

Consider `CC(Cc1ccccc1)NCc1ccccc1Cl` (stereo not given), for which the Potency entry is “inactive”.

In the case of `O=[N+]([O-])c1cc(Cl)c(Cl)cc1Cl`, the Potency result was “inactive”.

For the compound `CCCCCCCCCCCC[N+](C)(C)CCOc1ccccc1`, the Potency is 61.1 µM (active).

Turning to `CCCC1CCCCN1` (stereo not given), the Potency entry was “inactive”.

For the compound `CC(C)CCCCCCCOC(=O)c1ccccc1C(=O)OCCCCCCCC(C)C`, the Potency entry was “inactive”.

In the case of `CC1(C)[C@H](C(=O)O[C@H](C#N)c2cccc(Oc3ccccc3)c2)[C@@H]1C=C(Br)Br`, the Potency result is “inactive”.

Regarding `CCc1ccccc1N`, the Potency result was “inactive”.

For the compound `C=CCOCC1CO1` (stereo not given), the Potency entry was “inactive”.

Take `COP(=O)(OC)OC(Br)C(Cl)(Cl)Br` (stereo not given): the Potency entry was “inactive”.

For the compound `CC(O)CN1CCN(CC(=O)[O-])CCN(CC(=O)[O-])CCN(CC(=O)[O-])CC1.[Gd+3]` (stereo not given), the Potency entry was “inactive”.

`Cc1ccc(N)c(C)c1`: the Potency entry was “inactive”.

On to `CCOP(=S)(S)OCC`, for which the Potency result is “inactive”.

As for `CCCC(C)(COC(N)=O)COC(=O)NC(C)C` (stereo not given), the Potency result was “inactive”.

Take `O=C(O)c1ccc(=O)[nH]c1`: the Potency result is “inactive”.

For the compound `COc1cc(CC(C)N)c(OC)cc1Br` (stereo not given), the Potency entry is “inactive”.

On to `[Cl-].[Cl-].[Hg+2]`, for which the Potency is 27.2 µM (active) and 6.11 µM (active).

On to `SCc1ccccc1`, for which the Potency result was “inactive”.

In the case of `CC(C)OC(=O)Cc1ccccc1`, the Potency entry is “inactive”.

With `C[Si](Cn1cncn1)(c1ccc(F)cc1)c1ccc(F)cc1`, the Potency result is “inactive”.

Consider `CN1C[C@H](C(=O)N[C@]2(C)O[C@@]3(O)[C@@H]4CCCN4C(=O)[C@H](Cc4ccccc4)N3C2=O)C=C2c3cccc4[nH]cc(c34)C[C@H]21`, for which the Potency result is “inactive”.

Consider `CC(=O)OC(c1ccccc1)C(Cl)(Cl)Cl` (stereo not given), for which the Potency result was “inactive”.

In the case of `CC(C)[C@@H](C(=O)O[C@@H](C#N)c1cccc(Oc2ccccc2)c1)c1ccc(Cl)cc1`, the Potency result was “inactive”.

`CCCC[N+]1(C)[C@@H]2CC(OC(=O)[C@H](CO)c3ccccc3)C[C@H]1[C@@H]1O[C@@H]12` (stereo not given in full): the Potency entry is “inactive”.

For `CC(C)(C#N)C(C)(C)C#N`, the Potency entry is “inactive”.

On to `C[N+]1(CCF)[C@@H]2CC[C@H]1CC(OC(=O)C(O)(c1ccccc1)c1ccccc1)C2` (stereo not given in full), for which the Potency result is “inactive”.

In the case of `CC(C)C1(C)N=C(c2ncccc2C(=O)O)NC1=O` (stereo not given), the Potency entry was “inactive”.

Consider `C[C@]12C=CC3=C4CCC(=O)C=C4CC[C@H]3[C@@H]1CC[C@@H]2O`, for which the Potency entry is “inactive”.

In the case of `CCCSP(=S)(OCC)Oc1ccc(SC)cc1` (stereo not given), the Potency entry is “inactive”.

Regarding `CCCC[P+](CC)(CCCC)CCCC` (tested in a mixture with another compound), the Potency result is “inactive”.

For the compound `O=C([O-])c1ccccn1.O=C([O-])c1ccccn1.O=C([O-])c1ccccn1.[Cr+3]`, the Potency entry is “inactive”.

Take `NCCc1cc(O)c(O)cc1O`: the Potency entry was “inactive”.

For the compound `CCCCCCCCn1sccc1=O`, the Potency is 68.7 µM (active) and 64.1 µM (active).

Take `OCCSSCCO`: the Potency entry was “inactive”.

As to `O=[N+]([O-])O[C@H]1CO[C@H]2[C@@H]1OC[C@H]2O[N+](=O)[O-]`, the Potency entry is “inactive”.

Consider `OCC1CO1` (stereo not given), for which the Potency result was “inactive”.

For `O=C(CCl)CCl`, the Potency entry is “inactive”.
